Records with an inconclusive call do not appear. Entries that show only a call come without a potency. Calls of active or inactive are those of the source. The call rests on the fitted dose curve; in most records, active means well fitted cell-killing curve with a large enough effect; inconclusive means small, poorly fitted or top-dose-only effect; inactive means no such curve, though single readings can be large or run the other way.
Potency means the concentration at half of the fitted maximal effect.

The experiment is described as follows: qHTS of pediatric cancer cell lines to identify multiple opportunities for drug repurposing: Primary screen for Saos-2 cells (AID 1347097). Further: nearly all actives have a fitted effect of over 40% in size. To be noted: Saos-2 viability, CellTiter-Glo ATP luminescence, 48 h; series mostly up to 46 µM. From the text:
Drug repurposing or repositioning has been offered as a strategy for drug development in oncology programs. This approach has special potential for childhood cancers and other rare or orphan diseases, where the expected return on new drug development has been a disincentive to pharmaceuticals. […] In this project we exploit the poly-pharmacology of drugs to discover new indications via phenotypic screening of a panel of 19 well-characterized cell lines derived from solid tumors seen in children and adolescents. The goal is to identify approved drugs with previously unrecognized anticancer properties that has the potential to reveal new mechanisms and biological processes involved in carcinogenesis or drug resistance. We employed a titration-based paradigm (quantitative high-throughput screening or qHTS), where all compounds were tested at multiple concentrations for their effect on cell viability. Concentration-response curves (CRCs) were derived directly from the primary screen, and both potency and efficacy values were used to identify compounds with robust bioactivity profiles. We screened the NIH Chemical Genomics Center (NCGC) Pharmaceutical Collection (NPC) and Mechanism Interrogation Plate (MIPE) small molecule collections of approved and investigational compounds against these cell lines; and measured metabolically active cells after 48 hours of compound treatment as a proxy for cell viability. […] Assay Submitter: Nathalia J. Martinez, National Center for Advancing Translational Sciences, National Institutes of Health, Rockville, MD, USA; email: natalia.martinez@nih.gov Shen, M et al. Quantitative high-throughput phenotypic screening of pediatric cancer cell lines identifies multiple opportunities for drug repurposing. Oncotarget 2017 Dec 19;9(4):4758-4772. PMID 29435139.
The cells were obtained from University of North Carolina (UNC), Pediatric Preclinical Testing Program (PPT), and Coriell Institute (CI). qHTS cell viability assay: Cells were assayed in growth media at a density of 500-1,000 cells/well. Five microliters of cells were dispensed into 1,536-well, white, solid-bottom, TC-treated plates (Greiner Bio One) using a multidrop dispenser and incubated at 37 degrees C, 5% CO2, under a humidified atmosphere for 5 hours. Twenty-three nanoliters of compounds and controls (neutral control DMSO or positive control bortezomib at final concentration of 2.3 µM) were subsequently transferred by Kalypsys pintool. For primary screens, the MIPE collection was tested at 11-point dilutions (final concentrations range from 0.78 nM to 46 µM) and the NPC collection at 8-point dilutions (final concentrations range from 0.59 nM to 46 µM). Compounds tested in follow-up screens were assayed at 11-point dilutions. Cells were incubated for 48 hours, followed by addition of 3 µL of CellTiter-Glo (Promega). After a 15 min incubation at room temperature, samples were analyzed for luminescence intensity using a ViewLux High-throughput CCD imager equipped with clear filters.
Take `NC(=O)NC(=O)Cc1ccccc1`: the Potency result was “inactive”. The entry for `Nc1cc(=O)[nH]c(N)n1` is “inactive”; for `CC(C)(C)NCC(O)COc1ccc(NC(=O)NC2CCCCC2)cc1` (stereo not given) it is “inactive”; for `COc1ccc(S(=O)(=O)Nc2nnc(CC(C)C)s2)cc1` it is “inactive”. Turning to `CN(C)CCN(Cc1ccccc1)c1ccccn1`, the Potency result was “inactive”. In the case of `CNC(=O)Oc1ccc2c(c1)[C@]1(C)CCN(C)[C@@H]1N2C`, the Potency result is “inactive”. For the compound `Cc1ccc(C(C)C)cc2c(C)ccc1-2`, the Potency result is “inactive”.

Take `NC(CSCC(=O)O)C(=O)O` (stereo not given): the Potency entry is “inactive”.

`Oc1cn2c(n1)Nc1ccc(Cl)c(Cl)c1C2`: the Potency result is “inactive”.

Turning to `CCCCC(CC)COC(=O)c1ccccc1O` (stereo not given), the Potency result was “inactive”. On to `CS(=O)(=O)c1ccc([C@@H](O)[C@@H](CF)NC(=O)C(Cl)Cl)cc1`, for which the Potency entry is “inactive”. The entry for `N[C@@H](CSCCCO)C(=O)O` is “inactive”. Regarding `NC1CCN(c2cccc(Cl)n2)CC1`, the Potency result was “inactive”. In the case of `CN1[C@@H]2CC[C@H]1CC(OC(=O)C(O)c1ccccc1)C2` (stereo not given in full), the Potency result is “inactive”. As for `O=C1NC(=O)[C@@]2(CCOc3ccc(F)cc32)N1`, the Potency entry was “inactive”.

With `COc1cc2[nH]c(=O)[nH]c(=O)c2cc1OC`, the Potency entry is “inactive”. For the compound `CCN(CC)CCSC(=O)C(c1ccccc1)c1ccccc1`, the Potency entry is “inactive”. For `CCCc1c(OCCCCc2nn[nH]n2)ccc(C(C)=O)c1O`, the Potency entry is “inactive”.

In the case of `CC1(C)S[C@@H]2[C@H](NC(=O)Cc3ccccc3)C(=O)N2[C@H]1C(=O)O` (tested in a mixture with another compound), the Potency result was “inactive”. For the compound `COc1cc(C(=O)N2CCOCC2)cc(OC)c1OC`, the Potency entry was “inactive”. For the compound `CNCC(O)c1ccc(O)c(O)c1` (stereo not given), the Potency was 26.6 µM (active). The entry for `CC12CCC(CC1)C(C)(C)O2` is “inactive”; for `NC1[C@H]2CN(c3nc4c(cc3F)c(=O)c(C(=O)O)cn4-c3ccc(F)cc3F)C[C@@H]12` (stereo not given in full) it is “inactive”; for `COc1ccccc1O` it is “inactive”. In the case of `Cc1ccc2nc(N)[nH]c(=O)c2c1Sc1ccncc1` it was 13.3 µM (active). The entry for `CCCOC(=O)c1ccccc1` is “inactive”; for `CN(C)CCCN1c2ccccc2CCc2ccccc21` it is “inactive”.

Turning to `Cc1ncc([N+](=O)[O-])n1CC(O)CCl` (stereo not given), the Potency entry was “inactive”. Take `Nc1ccc(S(=O)(=O)Nc2ccc(Cl)nn2)cc1`: the Potency entry is “inactive”. Consider `CCN(CC)CCNC(=O)c1c(C)[nH]c(/C=C2\C(=O)Nc3ccc(F)cc32)c1C`, for which the Potency was 21.1 µM (active). With `OCC(CO)N[C@H]1C[C@](O)(CO)[C@@H](O)[C@H](O)[C@H]1O`, the Potency result was “inactive”. Take `CC1(C)CO[C@@H](CC(=O)O)CN1`: the Potency result is “inactive”.

Take `CCN(CC)CCNC(=O)c1cc(Cl)c(N)cc1OC`: the Potency entry was “inactive”. Regarding `CC/C=C(\C(=O)N[C@@H]1C(=O)N2C(C(=O)OCOC(=O)C(C)(C)C)=C(COC(N)=O)CS[C@H]12)c1csc(N)n1`, the Potency result was “inactive”. The entry for `NC(=O)c1ncn([C@@H]2O[C@H](CO)[C@@H](O)[C@H]2O)c1N` is “inactive”; for `C[C@@H]1C[C@H]2[C@@H]3C[C@H](F)C4=CC(=O)C=C[C@]4(C)[C@@]3(F)[C@@H](O)C[C@]2(C)[C@@]1(O)C(=O)CO` it is “inactive”. Consider `Cc1cc(C(C#N)c2ccc(Cl)cc2)c(Cl)cc1NC(=O)c1cc(I)cc(I)c1O` (stereo not given), for which the Potency is 26.6 µM (active). `CCCCN(CCCC)CCCOC(=O)c1ccc(N)cc1`: the Potency entry is “inactive”. In the case of `Nc1nc2c(ncn2CCC(CO)CO)c(=O)[nH]1` it was “inactive”; in that of `CC(=O)Oc1c(C)c(C)c2c(c1C)CC[C@@](C)(CCC[C@H](C)CCC[C@H](C)CCCC(C)C)O2`, “inactive”.

(Values after PubChem BioAssay (NCATS).)
